Hit rate of the full screen: of about 310,000 compounds, about 14,000 (4.5%) showed an effect of 50% or more. Effects have a minus sign here. What follows is part of a selection rich in strong results, with near analogues and random picks from the rest.
target: human ether-à-go-go-related gene (hERG) potassium channel (human, UniProt Q12809); assay: primary screen, population patch clamp on CHO cells stably expressing hERG; higher = less effect of the substance
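Also: peak tail current of the secondary pulse compared with the same well before compound.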

Sequence of human ether-à-go-go-related gene (hERG) potassium channel (Q12809 whole entry, looked up): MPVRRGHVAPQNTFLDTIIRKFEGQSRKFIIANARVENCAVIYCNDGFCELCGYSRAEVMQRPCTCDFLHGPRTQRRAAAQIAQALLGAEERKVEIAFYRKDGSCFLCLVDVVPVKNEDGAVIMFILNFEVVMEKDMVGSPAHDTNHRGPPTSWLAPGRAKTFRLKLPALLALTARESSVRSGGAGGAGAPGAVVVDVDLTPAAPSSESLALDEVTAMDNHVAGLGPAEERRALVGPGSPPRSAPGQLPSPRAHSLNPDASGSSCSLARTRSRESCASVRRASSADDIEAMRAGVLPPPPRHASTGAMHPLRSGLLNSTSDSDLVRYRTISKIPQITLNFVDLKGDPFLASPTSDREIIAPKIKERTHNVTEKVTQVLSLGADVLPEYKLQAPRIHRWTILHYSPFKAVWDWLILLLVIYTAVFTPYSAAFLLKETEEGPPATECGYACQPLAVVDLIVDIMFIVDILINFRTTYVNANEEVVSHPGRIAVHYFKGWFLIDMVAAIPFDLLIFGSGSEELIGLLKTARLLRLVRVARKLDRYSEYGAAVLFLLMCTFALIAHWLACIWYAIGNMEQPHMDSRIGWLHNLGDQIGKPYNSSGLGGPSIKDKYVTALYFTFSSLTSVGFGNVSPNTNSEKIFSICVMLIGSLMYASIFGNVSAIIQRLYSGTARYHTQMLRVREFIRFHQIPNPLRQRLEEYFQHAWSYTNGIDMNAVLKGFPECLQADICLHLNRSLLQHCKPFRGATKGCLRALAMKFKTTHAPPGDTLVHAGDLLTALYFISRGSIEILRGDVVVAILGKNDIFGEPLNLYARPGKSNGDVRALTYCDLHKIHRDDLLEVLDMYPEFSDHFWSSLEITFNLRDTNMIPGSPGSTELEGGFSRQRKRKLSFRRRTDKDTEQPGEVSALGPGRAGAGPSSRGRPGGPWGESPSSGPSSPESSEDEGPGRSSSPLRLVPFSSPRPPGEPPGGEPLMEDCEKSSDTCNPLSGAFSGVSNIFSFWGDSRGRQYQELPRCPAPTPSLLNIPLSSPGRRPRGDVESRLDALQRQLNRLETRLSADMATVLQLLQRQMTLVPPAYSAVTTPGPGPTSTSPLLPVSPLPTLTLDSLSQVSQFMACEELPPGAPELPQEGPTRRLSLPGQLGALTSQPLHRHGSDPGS

SMILES | hERG current change (%, negative = inhibition) at 10uM
Cc1cc(C)cc(N(CC(=O)NCc2cccnc2)S(C)(=O)=O)c1 | -1.95%
COc1ccccc1C1CCN(Cc2ccccc2Cl)CC1 | -3.3%
CCCCCCN1CC(=O)N2[C@@H](Cc3c([nH]c4ccccc34)C2(C)C)C1=O | 13.9%
COCCn1c(SCC(=O)Nc2cccc(OC)c2)nc2c(oc3ccccc32)c1=O | -42.2%
CC1CCCCC1NC1CCN(C)CC1 (stereo not shown) | 23.9%
Cc1cc(C)c2oc(C(=O)N3CCN(Cc4ccccc4)CC3)cc(=O)c2c1 | -42.9%
O=C(c1ccc(F)cc1)N1CCC(n2nnc3ccccc32)CC1 | -33.3%
COc1cccc(-n2c(SCC(N)=O)nnc2-c2ccncc2)c1 | 16%
Cc1cc(Br)ccc1NC(=O)CN(C)C(=O)COc1cccc2c1OC(C)(C)C2 | -8.15%
Cl.OC(COc1ccc(Cl)cc1)CN1CCC(Cc2ccccc2)CC1 (stereo not shown) | -81.4%
CCOC(=O)c1cnc2c(Cl)c(Cl)ccc2c1NCCN1CCOCC1.Cl | 14.3%
CCN(CCCNC(=O)c1c(C)cc(=O)oc1C)c1cccc(C)c1 | -65.3%
COC(=O)CSc1nnc(-c2ccoc2C)n1-c1ccc(C)cc1 | -37%
CCN(C(=O)CN1C(=O)NC(c2ccccc2)(c2ccc(C)c(C)c2)C1=O)C1CCCCC1 (stereo not shown) | -33.3%
CCc1ccc(NC(=S)N(CCCN2CCOCC2)Cc2ccco2)cc1 | -12.6%
CC(Sc1nc2cc([N+](=O)[O-])ccc2n1-c1cccc(C(F)(F)F)c1)C(=O)NC(N)=O (stereo not shown) | 13.6%
c1ccc(Nc2nc(N3CCOCC3)nc(N3CCOCC3)n2)cc1 | -7.35%
O=C(COC(=O)c1ccc(Cl)nc1)NC1CCCCCC1 | -5.25%
COc1ccc2c(c1O)-c1c(OC)c(OC)cc3c1[C@H](C2)N(C)CC3 | -36.5%
Nc1nnc(SCC(=O)NC2CCCCC2)n1-c1ccccc1 | 6.78%
COc1ccc2c(CC(=O)Nc3cccc(S(=O)(=O)N4CCOCC4)c3)coc2c1 | -32.4%
CCc1cccc(C)c1NC(=O)C1CCCN1C(=O)NCc1ccccc1 (stereo not shown) | 18.4%
Cc1c(Cl)ccc(S(=O)(=O)Nc2cccnc2)c1Cl | 13.6%
O=C(NCc1cccs1)c1cc(-c2ccccc2)nn1CC1CC(c2cccnc2)=NO1 (stereo not shown) | -51.8%
C=CCNC(=S)N1CCN(c2ccc([N+](=O)[O-])cc2)CC1 | -63.6%
CCOC(=O)c1c(NC(=O)COC(=O)Cc2ccccc2[N+](=O)[O-])sc(C(=O)N(C)C)c1C | -68.9%
O=C(c1cccc2ccccc12)N1CCN=C1SCc1ccc([N+](=O)[O-])cc1 | -10.7%
CC1Cc2ccccc2N1S(=O)(=O)c1cccc(C(=O)NC2CC2)c1 (stereo not shown) | -40%

SMILES | hERG current change (%, negative = inhibition) at 10uM
COc1ccc(CN2CCN(Cc3ccco3)CC2)c(OC)c1.O=C(O)C(=O)O | -46.4%
CCCCCCCCN1[C@@H](CC(=O)OC)c2cc(C(F)(F)F)ccc2S1(=O)=O | 1.99%
COc1ccc(C(CNS(=O)(=O)c2ccc(F)cc2)N2CCN(C)CC2)cc1 (stereo not shown) | -32.5%
COc1ccc(OC)c(CCNC(=O)Cn2nc(C)c3c(C)n(-c4ccc(C)cc4)nc3c2=O)c1 | -59%
COc1cc2c(cc1OC)C1(CCCC1)CNC2c1ccc([N+](=O)[O-])cc1.Cl (stereo not shown) | -50%
Cc1cccc(OCC(=O)N(Cc2ccc(C)o2)C2CCS(=O)(=O)C2)c1 (stereo not shown) | -42.6%
CCn1c(SCC(=O)Nc2nc(C)c(C)s2)nnc1-c1ccco1 | -68.8%
CCOc1ccc(OCCCC(=O)N(CC)CC(=O)Nc2c(F)cccc2F)cc1 | -5.99%
O=C(NC1CCCC1)c1ccc(CSc2nc3ccncc3n2Cc2ccc(F)cc2)cc1 | -40.7%
O=C1CC2(CCCC2)Oc2ccc(F)cc21 | -8.58%
COc1ccc(CN2CCN(CCCc3ccccc3)C(CCO)C2)cc1OC (stereo not shown) | -72.8%
Cn1c(=O)c2c(nc(CN3CCN(C(=O)c4ccco4)CC3)n2Cc2ccc(F)cc2)n(C)c1=O | -44.8%
Cc1cccc(NC(=O)CCc2nc3sc4c(c3c(=O)[nH]2)CCCC4)c1 | 10.8%
Cc1ccc(NC(=O)CC2SC(=NC3CCCCC3)NC2=O)cc1 (stereo not shown) | -9.82%
Cn1c(=O)[nH]c(=O)c2c1nc(N1CCOCC1)n2CCc1ccccc1 | -0.713%
O=C(c1ccc(Br)o1)N1CCN(CCc2ccncc2)CC1 | -69.8%
COc1ccc(S(=O)(=O)N2CCOCC2)cc1NC(=O)c1cccc2c(=O)c(C)c(-c3ccccc3)oc12 | -32.9%
Cc1ccc(NC(=O)CCl)c(C)c1 | 21.6%
COc1ccccc1NC(=O)CN1CCN(CC(=O)Nc2ccc(F)cc2)CC1 | -79.2%
C/C(CC(=O)NC1CCCCC1)=N\NC(=O)COc1ccc(C)cc1Br | -22.8%
O=C(N/N=C/c1cc([N+](=O)[O-])ccc1O)C(O)(c1ccccc1)c1ccccc1 | 4.13%
COc1ccc(CNC(=O)CN(C)S(=O)(=O)c2ccc(Cl)cc2)cc1 | -20.4%
O=C(NCc1ccccc1)C(c1ccco1)N(C(=O)c1cnccn1)c1ccc(F)cc1 (stereo not shown) | 10.5%
CC(Sc1nc(=O)cc(N)n1CCc1ccccc1)C(=O)NCc1ccccc1 (stereo not shown) | 3.18%
CCC(C)NCCCOc1cc(Cl)ccc1Cl.O=C(O)C(=O)O (stereo not shown) | -42.3%
Cc1nc2c(c(C)nn2-c2ccccc2)c(C)c1CCC(=O)NCCCOC(C)C | -34.7%
CCOC(=O)N1CCC(=NNC(=O)c2ccc(O)cc2)CC1 | 4.27%

From PMC4336329 (PLoS ONE, 2015)
